About 7,900 targets were measured; listed, in parts, are those with a hit and a random draw of the rest. About 0.6% of all pairs of compound and target were hits.
What was measured:
Assay in all cases: log2 fold change, soluble protein after heating vs DMSO (PISA); higher = thermal stabilisation; K562 cells, 10 uM, 30 min; active = over 0.2 and 3.5 SD of the protein, either way, in both replicates (recomputed)
erlotinib = compound: C#Cc1cccc(Nc2ncnc3cc(OCCOC)c(OCCOC)cc23)c1 [erlotinib]
Outline: (§1)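 Soluble protein was defined as the supernatant after 21,000xg for 90 min. It came from K562 cells at 2×10^6 cells/mL given 10 μM compound for 30 min, heated in aliquots for 3 min across 48°C-58°C, pooled, and extracted in PBS with 0.5% NP-40 at 4°C, and was quantified by TMTpro 16plex LC-MS/MS with equalised channel sums. Thermal stability against control samples, from duplicates, is reported as log2 fold change.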

[1] = compound: C/C(=N\NC(=O)C1=CC(=CC=C1)S(=O)(=O)N2CCOCC2)/C3=C(C=CC(=C3)Cl)O
Outline: as §1

[2] = compound: C1=CC(=C(C=C1Cl)C2=NC3=NC=CN=C3C(=N2)NC4=CC=NC=C4)F
Outline: as §1

[3] = compound: C1=CC(=CC=C1C2=NC3=C(N2)C=C(C=C3)C(=O)N)OC4=CC=C(C=C4)Cl
Outline: as §1

[4] = compound: C1=CC2=C(C=CC(=C2)/C=C\3/C(=O)NC(=NCC4=CC=CS4)S3)N=C1
Outline: as §1

[5] = compound: C1=CC2=NC=CN=C2C=C1/C=C/3\C(=O)NC(=O)S3
Outline: as §1

[6] = compound: C1=CC=C(C=C1)C2=NC(=C(N2)C3=CC=NC=C3)C4=CC(=C(C=C4)Cl)O
Outline: as §1

[7] = compound: C1=CC=C2C(=C1)C3=NNC4=CC=CC(=C43)C2=O
Outline: as §1

[8] = compound: C1CCN(C1)C(=O)NC2=CC=CC(=C2)NC3=NC=C(C(=N3)NCCC4=CN=CN4)Br
Outline: as §1

[9] = compound: C1CN(CCC1(CC2=CC=C(C=C2)Cl)N)C3=NC=NC4=C3C=CN4
Outline: as §1

IRAK-1-4 Inhibitor I = compound: C1COCCN1CCN2C3=CC=CC=C3N=C2NC(=O)C4=CC(=CC=C4)[N+](=O)[O-] [IRAK-1-4 Inhibitor I]
Outline: as §1

ibrutinib = compound: C=CC(=O)N1CCC[C@@H](n2nc(-c3ccc(Oc4ccccc4)cc3)c3c(N)ncnc32)C1 [ibrutinib]
Outline: as §1

[10] = compound: CC(=O)c1cnc2ccc(-c3cc(Cl)c(O)c(Cl)c3)nc2c1N[C@H]1CC[C@H](CN(C)C)CC1
Outline: as §1

ralimetinib = compound: CC(C)(C)Cn1c(N)nc2ccc(-c3[nH]c(C(C)(C)C)nc3-c3ccc(F)cc3)nc21 [ralimetinib]
Outline: as §1

[11] = compound: CC(C)(O)CC(=O)NCCn1ccc2ncnc(Nc3ccc(Oc4cccc(C(F)(F)F)c4)c(Cl)c3)c21
Outline: as §1

[12] = compound: CC(C)C1=C2N=C(C=C(N2N=C1)NCC3=CC=CC=C3)NCCCCCCN
Outline: as §1

[13] = compound: CC(C)C[C@@H](C=O)NC(=O)[C@H](CC(C)C)NC(=O)[C@H](CC(C)C)NC(=O)OCc1ccccc1
Outline: as §1

pinometostat = compound: CC(C)N(C[C@H]1O[C@@H](n2cnc3c(N)ncnc32)[C@H](O)[C@@H]1O)[C@H]1C[C@@H](CCc2nc3cc(C(C)(C)C)ccc3[nH]2)C1 [pinometostat]
Outline: as §1

[14] = compound: CC1=C(C(CC(=O)N1)C2=CC=C(C=C2)C(F)(F)F)C(=O)NC3=C(C=C4C(=C3)C=NN4)F
Outline: as §1

[15] = compound: CC1=C(C2=C(C=C1)C(=O)C3=CC=CC=C3N2CCCN)C
Outline: as §1

Measured: log2 fold change

C1D (UniProt Q13901)
Sequence of UniProt Q13901 (Q13901 whole entry, looked up): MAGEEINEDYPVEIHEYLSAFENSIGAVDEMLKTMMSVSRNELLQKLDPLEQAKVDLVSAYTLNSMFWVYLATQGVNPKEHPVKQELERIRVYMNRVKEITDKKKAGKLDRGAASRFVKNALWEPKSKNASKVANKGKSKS
inactive: erlotinib 0.022 | [1] -0.078 | [2] -0.01 | [3] -0.011 | [4] -0.246 | [5] 0.068 | [6] -0.071 | [7] -0.044 | [8] -0.019 | [9] -0.1 | IRAK-1-4 Inhibitor I 0.013 | ibrutinib -0.041 | [10] -0.081 | ralimetinib 0.016 | [11] -0.047 | [12] 0.072 | [13] 0.055 | pinometostat -0.081 | [14] 0.084 | [15] -0.004

CPSF6 isoform 2 (UniProt Q16630)
Sequence of UniProt Q16630 (Q16630 whole entry, looked up): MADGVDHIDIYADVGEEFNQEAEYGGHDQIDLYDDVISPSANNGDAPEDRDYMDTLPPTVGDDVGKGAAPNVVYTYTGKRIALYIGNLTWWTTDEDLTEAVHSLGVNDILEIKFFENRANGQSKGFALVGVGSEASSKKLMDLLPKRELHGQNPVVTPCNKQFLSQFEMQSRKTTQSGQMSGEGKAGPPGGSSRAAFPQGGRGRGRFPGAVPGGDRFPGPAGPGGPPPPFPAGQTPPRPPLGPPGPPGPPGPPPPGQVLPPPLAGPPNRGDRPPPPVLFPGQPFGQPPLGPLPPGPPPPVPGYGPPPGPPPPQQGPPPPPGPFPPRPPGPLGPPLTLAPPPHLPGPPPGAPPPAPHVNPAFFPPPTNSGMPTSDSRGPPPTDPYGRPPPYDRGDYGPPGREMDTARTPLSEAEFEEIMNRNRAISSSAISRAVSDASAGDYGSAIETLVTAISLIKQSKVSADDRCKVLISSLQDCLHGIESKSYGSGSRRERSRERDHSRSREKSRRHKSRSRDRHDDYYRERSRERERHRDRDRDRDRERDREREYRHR
inactive: erlotinib 0.023 | [1] 0.079 | [2] -0.072 | [3] 0.122 | [4] -0.04 | [5] -0.026 | [6] -0.002 | [7] -0.016 | [8] -0.021 | [9] -0.135 | IRAK-1-4 Inhibitor I -0.047 | ibrutinib 0 | ralimetinib -0.017 | [11] 0.02 | [12] -0.029 | [13] -0.053 | pinometostat 0.004 | [14] -0.042 | [15] 0.195
active: [10] -0.599

CASC3 (UniProt O15234)
Sequence of UniProt O15234 (O15234 whole entry, looked up): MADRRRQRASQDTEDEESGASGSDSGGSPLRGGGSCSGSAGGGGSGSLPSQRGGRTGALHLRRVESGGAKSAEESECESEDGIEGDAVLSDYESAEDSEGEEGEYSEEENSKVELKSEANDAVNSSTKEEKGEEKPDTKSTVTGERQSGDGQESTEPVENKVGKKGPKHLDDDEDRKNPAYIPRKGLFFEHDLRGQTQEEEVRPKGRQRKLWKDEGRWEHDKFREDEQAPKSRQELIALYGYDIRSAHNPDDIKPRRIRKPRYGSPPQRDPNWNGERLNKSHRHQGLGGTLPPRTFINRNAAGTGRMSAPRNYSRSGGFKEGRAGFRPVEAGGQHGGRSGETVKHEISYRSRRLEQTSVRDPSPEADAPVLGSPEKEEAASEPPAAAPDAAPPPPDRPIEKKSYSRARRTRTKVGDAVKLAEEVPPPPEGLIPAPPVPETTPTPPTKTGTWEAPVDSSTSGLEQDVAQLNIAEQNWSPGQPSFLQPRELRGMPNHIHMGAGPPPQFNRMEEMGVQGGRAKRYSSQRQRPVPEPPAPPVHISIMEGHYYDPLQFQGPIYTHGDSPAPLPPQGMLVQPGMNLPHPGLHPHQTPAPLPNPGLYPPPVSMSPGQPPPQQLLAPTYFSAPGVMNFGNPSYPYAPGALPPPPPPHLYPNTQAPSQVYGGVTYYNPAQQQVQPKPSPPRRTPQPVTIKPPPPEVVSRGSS
inactive: erlotinib -0.084 | [1] -0.166 | [2] -0.066 | [3] 0.068 | [4] 0 | [5] -0.047 | [6] 0.023 | [7] -0.29 | [8] 0.089 | [9] 0.022 | IRAK-1-4 Inhibitor I -0.014 | ibrutinib 0.1 | ralimetinib 0.07 | [11] -0.023 | [12] 0.411 | [13] -0.036 | pinometostat -0.005 | [14] 0.012 | [15] 0.206
active: [10] 0.582

CES2 isoform 4 (UniProt O00748)
Sequence of UniProt O00748 (O00748 whole entry, looked up): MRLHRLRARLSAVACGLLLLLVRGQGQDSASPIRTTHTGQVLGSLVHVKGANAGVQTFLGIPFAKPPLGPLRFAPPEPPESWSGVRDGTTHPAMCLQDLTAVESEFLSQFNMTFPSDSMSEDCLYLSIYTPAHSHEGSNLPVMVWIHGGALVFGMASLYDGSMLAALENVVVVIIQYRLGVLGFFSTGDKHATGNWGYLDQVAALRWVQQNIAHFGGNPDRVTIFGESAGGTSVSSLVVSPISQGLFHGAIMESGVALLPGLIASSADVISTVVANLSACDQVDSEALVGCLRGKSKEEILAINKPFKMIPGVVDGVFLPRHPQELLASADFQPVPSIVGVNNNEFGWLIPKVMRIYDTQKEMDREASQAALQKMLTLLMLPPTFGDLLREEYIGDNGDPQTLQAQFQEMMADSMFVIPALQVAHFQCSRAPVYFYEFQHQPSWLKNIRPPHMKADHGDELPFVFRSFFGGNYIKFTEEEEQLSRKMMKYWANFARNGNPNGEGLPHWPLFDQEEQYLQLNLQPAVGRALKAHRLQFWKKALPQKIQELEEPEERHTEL
inactive: erlotinib -0.05 | [1] -0.16 | [2] -0.264 | [3] -0.008 | [4] -0.06 | [5] -0.011 | [6] 0.139 | [7] 0.083 | [8] 0.061 | [9] -0.087 | IRAK-1-4 Inhibitor I -0.005 | ibrutinib 0.077 | [10] 0.038 | ralimetinib 0.006 | [11] 0.012 | [12] 0.045 | [13] 0.06 | pinometostat -0.02 | [14] -0.128 | [15] 0

CASP2 (UniProt P42575)
inactive: erlotinib 0.069 | [1] -0.007 | [2] 0.056 | [3] -0.011 | [4] 0.054 | [5] -0.025 | [6] -0.011 | [7] 0.028 | [8] 0.004 | [9] -0.053 | IRAK-1-4 Inhibitor I 0.017 | ibrutinib 0.027 | [10] 0 | ralimetinib -0.074 | [11] -0.073 | [12] -0.082 | [13] 0.072 | pinometostat -0.013 | [14] -0.016 | [15] 0.091

COPS3 (UniProt Q9UNS2)
Sequence of UniProt Q9UNS2 (Q9UNS2 whole entry, looked up): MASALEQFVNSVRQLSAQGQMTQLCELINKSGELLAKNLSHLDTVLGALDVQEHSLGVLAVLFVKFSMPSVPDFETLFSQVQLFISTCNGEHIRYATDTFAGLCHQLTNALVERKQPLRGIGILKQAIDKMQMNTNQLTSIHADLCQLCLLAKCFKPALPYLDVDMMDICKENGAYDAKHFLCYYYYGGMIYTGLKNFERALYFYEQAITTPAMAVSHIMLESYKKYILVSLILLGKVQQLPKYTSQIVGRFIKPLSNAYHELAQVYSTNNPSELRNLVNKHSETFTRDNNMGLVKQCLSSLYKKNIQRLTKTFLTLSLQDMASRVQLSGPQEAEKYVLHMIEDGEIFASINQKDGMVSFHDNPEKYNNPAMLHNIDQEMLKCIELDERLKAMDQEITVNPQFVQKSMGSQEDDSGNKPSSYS
inactive: erlotinib -0.019 | [1] 0.035 | [2] 0.091 | [3] 0.016 | [4] 0.055 | [5] 0.01 | [6] -0.009 | [7] 0.007 | [8] 0.014 | [9] 0.014 | IRAK-1-4 Inhibitor I 0.029 | ibrutinib 0.011 | [10] -0.023 | ralimetinib -0.096 | [11] -0.014 | [12] 0.028 | [13] -0.065 | pinometostat -0.046 | [14] -0.007 | [15] -0.003

COQ7 (UniProt Q99807)
Sequence of UniProt Q99807 (Q99807 whole entry, looked up): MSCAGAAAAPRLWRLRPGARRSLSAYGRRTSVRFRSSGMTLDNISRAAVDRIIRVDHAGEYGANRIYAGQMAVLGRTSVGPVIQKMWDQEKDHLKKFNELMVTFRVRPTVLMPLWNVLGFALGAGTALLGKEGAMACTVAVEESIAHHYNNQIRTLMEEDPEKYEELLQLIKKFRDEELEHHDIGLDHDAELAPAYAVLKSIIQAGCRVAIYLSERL
inactive: erlotinib 0.082 | [1] -0.014 | [2] 0.075 | [3] 0.023 | [4] -0.005 | [5] 0.068 | [6] -0.024 | [7] -0.009 | [8] 0.02 | [9] 0.052 | IRAK-1-4 Inhibitor I 0.08 | ibrutinib 0.021 | [10] -0.064 | ralimetinib -0.03 | [11] 0.01 | [12] -0.034 | [13] 0 | pinometostat -0.016 | [14] -0.018 | [15] -0.035

COX5A (UniProt P20674)
Sequence of UniProt P20674 (P20674 whole entry, looked up): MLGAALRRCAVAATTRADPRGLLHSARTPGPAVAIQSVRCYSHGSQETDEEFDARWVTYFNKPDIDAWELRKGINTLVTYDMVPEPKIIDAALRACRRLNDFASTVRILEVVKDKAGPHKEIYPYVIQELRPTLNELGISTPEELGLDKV
inactive: erlotinib -0.005 | [1] -0.05 | [2] 0.104 | [3] 0.052 | [4] 0.045 | [5] 0.016 | [6] 0.183 | [7] 0.051 | [8] -0.026 | [9] -0.081 | IRAK-1-4 Inhibitor I 0.041 | ibrutinib 0.008 | [10] -0.09 | ralimetinib -0.053 | [11] -0.103 | [12] 0.058 | [13] -0.069 | pinometostat -0.042 | [14] 0.041 | [15] 0.122

CSNK1D (UniProt P48730)
Sequence of UniProt P48730 (P48730 whole entry, looked up): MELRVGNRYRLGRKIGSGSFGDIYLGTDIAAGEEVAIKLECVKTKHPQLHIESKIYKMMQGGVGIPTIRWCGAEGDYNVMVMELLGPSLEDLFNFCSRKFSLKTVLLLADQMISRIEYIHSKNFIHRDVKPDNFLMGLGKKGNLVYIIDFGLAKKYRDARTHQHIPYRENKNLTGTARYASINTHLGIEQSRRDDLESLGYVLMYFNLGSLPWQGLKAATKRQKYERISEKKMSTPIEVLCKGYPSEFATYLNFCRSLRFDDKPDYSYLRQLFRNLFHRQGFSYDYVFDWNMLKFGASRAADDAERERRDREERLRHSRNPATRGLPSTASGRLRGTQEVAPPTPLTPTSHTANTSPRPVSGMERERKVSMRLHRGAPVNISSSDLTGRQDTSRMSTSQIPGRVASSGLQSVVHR
active: [10] 0.768
inactive: erlotinib 0.033 | [1] -0.02 | [2] -0.143 | [3] 0.011 | [4] -0.05 | [5] 0.051 | [6] 0.165 | [7] 0.258 | [8] -0.035 | [9] -0.086 | IRAK-1-4 Inhibitor I -0.041 | ibrutinib 0.002 | ralimetinib 0.216 | [11] -0.001 | [12] -0.138 | [13] 0.077 | pinometostat 0.13 | [14] 0.019 | [15] 0.063

CERT isoform 3 (UniProt Q9Y5P4)
Sequence of UniProt Q9Y5P4 (Q9Y5P4 whole entry, looked up): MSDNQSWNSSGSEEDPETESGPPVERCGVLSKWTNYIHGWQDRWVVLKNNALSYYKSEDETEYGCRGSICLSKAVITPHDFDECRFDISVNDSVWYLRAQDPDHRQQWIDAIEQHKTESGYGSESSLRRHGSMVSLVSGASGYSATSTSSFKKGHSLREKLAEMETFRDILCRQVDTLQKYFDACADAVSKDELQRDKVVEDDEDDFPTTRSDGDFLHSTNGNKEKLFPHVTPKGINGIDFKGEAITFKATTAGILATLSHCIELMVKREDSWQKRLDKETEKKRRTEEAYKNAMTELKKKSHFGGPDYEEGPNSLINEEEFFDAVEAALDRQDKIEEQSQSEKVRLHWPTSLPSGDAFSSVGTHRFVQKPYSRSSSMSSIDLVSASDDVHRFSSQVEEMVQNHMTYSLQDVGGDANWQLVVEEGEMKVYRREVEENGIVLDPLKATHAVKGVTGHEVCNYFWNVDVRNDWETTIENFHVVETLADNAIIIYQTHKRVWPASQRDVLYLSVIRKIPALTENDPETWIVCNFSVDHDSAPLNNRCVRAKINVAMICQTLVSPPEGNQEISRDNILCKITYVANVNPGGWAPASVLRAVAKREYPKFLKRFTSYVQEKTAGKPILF
active: [10] -0.382
inactive: erlotinib 0.05 | [1] 0.083 | [2] 0.018 | [3] -0.009 | [4] 0.039 | [5] 0.005 | [6] 0.044 | [7] 0 | [8] -0.054 | [9] -0.007 | IRAK-1-4 Inhibitor I -0.052 | ibrutinib 0.017 | ralimetinib 0.038 | [11] 0.166 | [12] 0.103 | [13] 0.005 | pinometostat 0.026 | [14] -0.048 | [15] -0.033

CAMKK2 (UniProt Q96RR4)
inactive: erlotinib -0.091 | [1] -0.047 | [2] -0.026 | [3] -0.232 | [4] -0.059 | [5] -0.081 | [6] -0.122 | [7] -0.037 | [8] -0.19 | [9] 0.23 | IRAK-1-4 Inhibitor I -0.05 | ibrutinib -0.069 | [10] 0.131 | ralimetinib -0.117 | [11] 0.002 | [12] 0.069 | [13] -0.052 | pinometostat 0.142 | [14] 0.039 | [15] -0.025

CSNK2A1 (UniProt P68400)
Sequence of UniProt P68400 (P68400 whole entry, looked up): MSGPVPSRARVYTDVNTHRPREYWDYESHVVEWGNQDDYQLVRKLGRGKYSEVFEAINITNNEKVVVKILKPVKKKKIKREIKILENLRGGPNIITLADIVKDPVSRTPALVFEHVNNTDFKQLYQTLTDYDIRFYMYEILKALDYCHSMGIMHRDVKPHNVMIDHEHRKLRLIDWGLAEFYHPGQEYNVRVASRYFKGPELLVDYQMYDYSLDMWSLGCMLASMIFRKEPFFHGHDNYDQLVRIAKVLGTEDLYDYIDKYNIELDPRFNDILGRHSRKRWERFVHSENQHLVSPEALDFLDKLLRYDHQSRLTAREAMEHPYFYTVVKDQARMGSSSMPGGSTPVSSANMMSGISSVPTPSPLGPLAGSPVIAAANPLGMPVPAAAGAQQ
inactive: erlotinib -0.03 | [1] -0.011 | [2] 0.006 | [3] 0.024 | [4] 0.139 | [6] -0.041 | [7] 0.094 | [8] -0.003 | [9] -0.013 | IRAK-1-4 Inhibitor I 0.022 | ibrutinib 0.029 | ralimetinib -0.082 | [11] 0.006 | [12] -0.064 | [13] -0.021 | pinometostat 0.103 | [14] 0.004 | [15] 0.159
active: [5] 0.296 | [10] 0.245

COX7C (UniProt P15954)
Sequence of UniProt P15954 (P15954 whole entry, looked up): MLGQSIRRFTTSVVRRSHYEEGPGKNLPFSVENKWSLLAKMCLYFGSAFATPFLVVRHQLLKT
inactive: erlotinib -0.006 | [1] 0.134 | [2] 0.209 | [3] 0.154 | [4] -0.174 | [5] 0.073 | [6] 0.08 | [7] 0.27 | [8] -0.003 | [9] 0.047 | IRAK-1-4 Inhibitor I -0.013 | ibrutinib 0.057 | [10] -0.013 | ralimetinib 0.301 | [11] 0.041 | [12] 0.184 | [13] 0.074 | pinometostat 0.092 | [14] 0.022 | [15] 0.009

CFAP36 isoform 2 (UniProt Q96G28)
Sequence of UniProt Q96G28 (Q96G28 whole entry, looked up): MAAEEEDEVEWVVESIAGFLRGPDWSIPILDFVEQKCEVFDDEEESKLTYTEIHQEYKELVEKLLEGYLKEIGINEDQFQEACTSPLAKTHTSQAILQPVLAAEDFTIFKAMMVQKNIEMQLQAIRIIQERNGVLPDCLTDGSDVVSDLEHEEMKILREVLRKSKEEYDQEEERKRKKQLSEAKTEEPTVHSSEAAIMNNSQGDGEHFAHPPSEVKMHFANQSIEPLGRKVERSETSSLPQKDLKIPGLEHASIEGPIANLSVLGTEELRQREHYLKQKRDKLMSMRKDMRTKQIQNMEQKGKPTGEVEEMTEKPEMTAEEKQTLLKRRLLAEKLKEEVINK
inactive: erlotinib 0.048 | [1] -0.11 | [2] -0.046 | [3] 0.005 | [4] 0.059 | [5] 0.042 | [6] -0.068 | [7] 0.007 | [8] 0.127 | [9] -0.111 | IRAK-1-4 Inhibitor I -0.183 | ibrutinib -0.022 | [10] 0.001 | ralimetinib 0.053 | [11] -0.012 | [12] -0.09 | [13] 0.065 | pinometostat 0.024 | [15] 0.103

CLUH (UniProt O75153)
active: [5] 0.324 | [10] 0.467
inactive: erlotinib 0.08 | [1] 0 | [2] 0.318 | [3] -0.042 | [4] 0.137 | [6] 0.03 | [7] 0.058 | [8] -0.043 | [9] -0.027 | IRAK-1-4 Inhibitor I 0.107 | ralimetinib 0.028 | [11] -0.048 | [12] -0.179 | [13] -0.009 | pinometostat 0.045 | [14] -0.094 | [15] 0.095

CRTC1 isoform 2 (UniProt Q6UUV9)
inactive: erlotinib 0.007 | [1] 0.07 | [2] -0.228 | [3] 0.068 | [4] 0.185 | [5] -0.052 | [6] -0.229 | [7] -0.051 | [8] -0.053 | [9] 0.021 | IRAK-1-4 Inhibitor I 0.026 | ibrutinib -0.061 | [10] -0.023 | ralimetinib 0.025 | [11] -0.042 | [12] 0.112 | [13] -0.041 | pinometostat -0.024 | [15] 0.072

Source: the supplement of paper PMC10849652
